Measurements as given in PubChem BioAssay AID1159580 (chemical genetic matrix, 2015).
Among all 5,500 compounds or so, about 2,000 (36%) were called active. Roughly 18% stayed inconclusive and do not appear here. Cut-off read from the data, not from the text of the source: active = normalized growth mostly below about 0.91 (no sharp cut-off); inconclusive = no clear call, values can overlap the other calls; inactive = mostly above about 0.92. The list shows a part of the results.

Assay: chemical genetic growth profiling, strain panel (AID 1159580);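 note: tested at 20 µM; growth read once vehicle control cultures reached saturation at 30 °C; 1 = growth at the plate median or of vehicle wells; lower values mean less growth of the strain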
Conditions: growth OD
[1] = S. cerevisiae deletion strains, locus YAL013W, strain DEP1, active compounds read low
[2] = S. cerevisiae deletion strains, locus YBR229C, strain ROT2, active compounds read low
[3] = S. cerevisiae deletion strains, locus YDL101C, strain DUN1, active compounds read low
[4] = S. cerevisiae deletion strains, locus YDR150W, strain NUM1, active compounds read low
[5] = S. cerevisiae deletion strains, locus YEL061C, strain CIN8, active compounds read low
[6] = S. cerevisiae deletion strains, locus YGR078C, strain PAC10, active compounds read low
[7] = S. cerevisiae deletion strains, locus YGR229C, strain SMI1, active compounds read low
[8] = S. cerevisiae deletion strains, locus YHR030C, strain SLT2, active compounds read low
[9] = S. cerevisiae deletion strains, locus YHR087W, strain rtc3, active compounds read low
[10] = S. cerevisiae deletion strains, locus YJL187C, strain SWE1, active compounds read low
[11] = S. cerevisiae deletion strains, locus YJR043C, strain POL32, active compounds read low
[12] = S. cerevisiae deletion strains, locus YJR075W, strain HOC1, active compounds read low
[13] = S. cerevisiae deletion strains, locus YLR039C, strain RIC1, active compounds read low
[14] = S. cerevisiae deletion strains, locus YLR058C, strain SHM2 (second series), active compounds read low
[15] = S. cerevisiae deletion strains, locus YLR085C, strain ARP6, active compounds read low
[16] = S. cerevisiae deletion strains, locus YLR262C, strain YPT6, active compounds read low
[17] = S. cerevisiae deletion strains, locus YML094W, strain GIM5, active compounds read low
[18] = S. cerevisiae deletion strains, locus YMR219W, strain ESC1, active compounds read low
[19] = S. cerevisiae deletion strains, locus YMR263W, strain SAP30, active compounds read low
[20] = S. cerevisiae deletion strains, locus YMR307W, strain GAS1, active compounds read low
[21] = S. cerevisiae deletion strains, locus YNL153C, strain GIM3, active compounds read low
[22] = S. cerevisiae deletion strains, locus YNL298W, strain CLA4 (second series), active compounds read low
[23] = S. cerevisiae deletion strains, locus YNL322C, strain KRE1, active compounds read low
[24] = S. cerevisiae deletion strains, locus YNR030W, strain Alg12, active compounds read low
[25] = S. cerevisiae deletion strains, locus YPL055C, strain LGE1, active compounds read low
[26] = S. cerevisiae deletion strains, locus YPL241C, strain CIN2, active compounds read low
[27] = S. cerevisiae deletion strains, locus YPR135W, strain CTF4, active compounds read low
[28] = S. cerevisiae deletion strains, locus YCL061C, strain MRC1, active compounds read low
[29] = S. cerevisiae deletion strains, locus YDL134C, strain PPH21, active compounds read low

Measured: normalized growth

CCc1cccc(C)c1NC(=O)CC(C)(C)CC(=O)O
inactive: [1] 0.988 | [2] 0.994 | [3] 1.02 | [4] 0.981 | [5] 0.992 | [6] 0.99 | [7] 0.992 | [8] 0.989 | [9] 1.01 | [10] 0.996 | [11] 0.995 | [12] 1.01 | S. cerevisiae deletion strains, locus YKL190W, strain CNB1, active compounds read low 0.987 | [13] 1.03 | [14] 0.996 | [15] 0.966 | [16] 1.02 | [17] 1.06 | [18] 0.996 | [19] 0.967 | [20] 0.983 | [21] 1.01 | [22] 1.01 | [23] 0.992 | [24] 1 | [25] 1.02 | [26] 1.01 | [27] 1.06

CC(C)(CC(=O)O)CC(=O)Nc1cc(C(F)(F)F)cc(C(F)(F)F)c1
active: [24] 0.537 | [26] 0.639
inactive: [1] 0.997 | [2] 1.01 | [28] 1.03 | [3] 0.997 | [29] 0.999 | [4] 0.993 | [5] 0.998 | [6] 1.01 | [7] 1 | [8] 1.01 | [9] 1 | [10] 1 | [11] 0.997 | [12] 0.997 | [13] 1.03 | [14] 1.01 | [15] 1.03 | [16] 1.02 | [17] 0.969 | [18] 1.01 | [19] 1.05 | [20] 0.967 | [21] 1.01 | [22] 1.01 | [23] 0.973 | S. cerevisiae deletion strains, locus YOL006C, strain TOP1, active compounds read low 0.964 | [25] 1.01 | [27] 1.06

O=C(CN1CCOCC1)Nc1cc(C(F)(F)F)cc(C(F)(F)F)c1
inactive: [1] 0.999 | [2] 1.01 | [28] 1.01 | [3] 1 | [29] 0.995 | [4] 1 | [5] 1.01 | [6] 1.01 | [8] 1.02 | [9] 0.995 | [11] 0.974 | [12] 0.986 | [13] 1.06 | [14] 1 | [15] 0.988 | [16] 1.05 | [17] 0.996 | [18] 1.01 | [19] 0.986 | [20] 1.01 | S. cerevisiae deletion strains, locus YNL128W, strain TEP1, active compounds read low 0.993 | [21] 0.99 | [22] 0.992 | [23] 1 | [24] 0.994 | [25] 0.972 | [26] 1.07 | [27] 1.02 | S. cerevisiae strains, strain wild type, active compounds read low 0.999

Nc1ccccc1C(=O)Nc1cc(C(F)(F)F)cc(C(F)(F)F)c1
active: S. cerevisiae deletion strains, locus YLR113W, strain HOG1, active compounds read low 0.762 | S. cerevisiae deletion strains, locus YPL256C, strain CLN2, active compounds read low 0.781
inactive: S. cerevisiae deletion strains, locus YAR019C, strain CDC15, active compounds read low 0.957 | S. cerevisiae deletion strains, locus YBL105C, strain PKC1, active compounds read low 0.973 | S. cerevisiae deletion strains, locus YBR135W, strain CKS1, active compounds read low 0.985 | S. cerevisiae deletion strains, locus YBR136W, strain MEC1, active compounds read low 0.946 | S. cerevisiae deletion strains, locus YBR160W, strain CDC28, active compounds read low 0.982 | S. cerevisiae deletion strains, locus YDL017W, strain CDC7, active compounds read low 0.978 | S. cerevisiae deletion strains, locus YDL028C, strain MPS1, active compounds read low 0.943 | [3] 0.937 | S. cerevisiae deletion strains, locus YDL108W, strain KIN28, active compounds read low 0.969 | S. cerevisiae deletion strains, locus YDL132W, strain cdc53, active compounds read low 0.967 | S. cerevisiae deletion strains, locus YDL214C, strain PRR2, active compounds read low 1 | S. cerevisiae deletion strains, locus YDR052C, strain DBF4, active compounds read low 0.97 | S. cerevisiae deletion strains, locus YDR054C, strain cdc34, active compounds read low 0.96 | S. cerevisiae deletion strains, locus YDR226W, strain ADK1, active compounds read low 0.976 | S. cerevisiae deletion strains, locus YDR477W, strain SNF1, active compounds read low 0.992 | S. cerevisiae deletion strains, locus YER123W, strain YCK3, active compounds read low 0.957 | S. cerevisiae deletion strains, locus YER133W, strain GLC7, active compounds read low 1.01 | S. cerevisiae deletion strains, locus YFL009W, strain cdc4, active compounds read low 0.968 | S. cerevisiae deletion strains, locus YFL029C, strain CAK1, active compounds read low 0.944 | S. cerevisiae deletion strains, locus YFR003C, strain YPI1, active compounds read low 0.984 | S. cerevisiae deletion strains, locus YFR019W, strain FAB1, active compounds read low 0.986 | S. cerevisiae deletion strains, locus YFR028C, strain CDC14, active compounds read low 0.974 | S. cerevisiae deletion strains, locus YGR040W, strain KSS1, active compounds read low 1.01 | S. cerevisiae deletion strains, locus YGR052W, strain FMP48, active compounds read low 0.921 | S. cerevisiae deletion strains, locus YGR092W, strain DBF2, active compounds read low 0.961 | [8] 0.855 | S. cerevisiae deletion strains, locus YHR079C, strain IRE1, active compounds read low 0.836 | S. cerevisiae deletion strains, locus YHR082C, strain KSP1, active compounds read low 0.851 | S. cerevisiae deletion strains, locus YHR205W, strain SCH9, active compounds read low 0.816 | S. cerevisiae deletion strains, locus YIL147C, strain SLN1, active compounds read low 0.946 | S. cerevisiae deletion strains, locus YJL095W, strain BCK1, active compounds read low 0.844 | S. cerevisiae deletion strains, locus YJL128C, strain PBS2, active compounds read low 0.914 | S. cerevisiae deletion strains, locus YJL157C, strain FAR1, active compounds read low 1.01 | S. cerevisiae deletion strains, locus YJR016C, strain ILV3, active compounds read low 0.943 | S. cerevisiae deletion strains, locus YJR066W, strain TOR1 (second series), active compounds read low 0.997 | S. cerevisiae deletion strains, locus YJR066W, strain TOR1, active compounds read low 0.903 | S. cerevisiae deletion strains, locus YKL048C, strain ELM1, active compounds read low 0.949 | S. cerevisiae deletion strains, locus YKL067W, strain YNK1, active compounds read low 0.978 | S. cerevisiae deletion strains, locus YKL101W, strain HSL1, active compounds read low 0.957 | S. cerevisiae deletion strains, locus YKL193C, strain SDS22, active compounds read low 0.955 | S. cerevisiae deletion strains, locus YKL203C, strain TOR2, active compounds read low 1.06 | S. cerevisiae deletion strains, locus YLR133W, strain CKI1, active compounds read low 0.934 | S. cerevisiae deletion strains, locus YLR403W, strain SFP1, active compounds read low 1.02 | S. cerevisiae deletion strains, locus YML070W, strain DAK1, active compounds read low 0.933 | S. cerevisiae deletion strains, locus YMR001C, strain CDC5, active compounds read low 0.975 | S. cerevisiae deletion strains, locus YMR205C, strain PFK2 (second series), active compounds read low 0.947 | S. cerevisiae deletion strains, locus YMR277W, strain FCP1, active compounds read low 0.952 | S. cerevisiae deletion strains, locus YNL006W, strain LST8, active compounds read low 0.937 | S. cerevisiae deletion strains, locus YNL020C, strain ARK1, active compounds read low 0.945 | S. cerevisiae deletion strains, locus YNL161W, strain CBK1, active compounds read low 0.971 | S. cerevisiae deletion strains, locus YNL183C, strain NPR1, active compounds read low 0.871 | S. cerevisiae deletion strains, locus YNL207W, strain RIO2, active compounds read low 0.963 | S. cerevisiae deletion strains, locus YNL222W, strain SSU72, active compounds read low 0.977 | S. cerevisiae deletion strains, locus YNL307C, strain MCK1 (second series), active compounds read low 0.941 | S. cerevisiae deletion strains, locus YOL078W, strain AVO1, active compounds read low 0.961 | S. cerevisiae deletion strains, locus YOL136C, strain PFK27, active compounds read low 0.956 | S. cerevisiae deletion strains, locus YOR061W, strain CKA2, active compounds read low 0.99 | S. cerevisiae deletion strains, locus YOR119C, strain RIO1, active compounds read low 0.981 | S. cerevisiae deletion strains, locus YOR231W, strain MKK1, active compounds read low 0.87 | S. cerevisiae deletion strains, locus YOR329C, strain SCD5, active compounds read low 0.969 | S. cerevisiae deletion strains, locus YPL031C, strain PHO85, active compounds read low 0.991 | S. cerevisiae deletion strains, locus YPL153C, strain RAD53, active compounds read low 0.987 | S. cerevisiae deletion strains, locus YPL204W, strain HRR25, active compounds read low 0.976 | S. cerevisiae deletion strains, locus YPL209C, strain IPL1, active compounds read low 0.952 | S. cerevisiae deletion strains, locus YPR025C, strain CCL1, active compounds read low 0.985 | S. cerevisiae deletion strains, locus YPR106W, strain ISR1, active compounds read low 0.934 | S. cerevisiae deletion strains, locus YPR111W, strain DBF20, active compounds read low 0.946 | S. cerevisiae deletion strains, strain NNK1, active compounds read low 0.93 | S. cerevisiae deletion strains, strain TSCII, active compounds read low 0.974
